Screening data: PubChem BioAssay, The Scripps Research Institute Molecular Screening Center
Shown are actives, neighbours in structure and some others; about 3.5% of the full set was active somewhere.
GPR151 ag = activates the human receptor GPR151 | PathHunter beta-arrestin GPR151 cells, luminescence | activation, % at 11.2 µM | 650,000 compounds, 1% hits | Q8TDV0; in the data active = activation above about 4.9%
Target sequence (Q8TDV0 whole entry, looked up): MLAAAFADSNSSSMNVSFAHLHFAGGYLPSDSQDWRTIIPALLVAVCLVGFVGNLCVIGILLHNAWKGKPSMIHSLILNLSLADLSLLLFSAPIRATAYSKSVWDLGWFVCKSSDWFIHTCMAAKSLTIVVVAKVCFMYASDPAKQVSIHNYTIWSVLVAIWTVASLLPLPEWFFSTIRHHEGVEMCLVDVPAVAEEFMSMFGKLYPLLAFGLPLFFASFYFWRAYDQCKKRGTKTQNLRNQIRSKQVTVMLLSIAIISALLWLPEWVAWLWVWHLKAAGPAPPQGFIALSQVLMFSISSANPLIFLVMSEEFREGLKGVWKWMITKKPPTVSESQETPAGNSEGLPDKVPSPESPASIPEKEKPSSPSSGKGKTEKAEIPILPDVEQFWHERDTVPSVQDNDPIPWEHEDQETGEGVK
TEAD-YAP block = TEAD-YAP interaction inhibition; HEK-TIYL cells, TEAD-Gal4/YAP UAS-luciferase luminescence; inhibition, % at 9.12 µM; 640,000 compounds, 1.4% hits; AID 1259422; in the data active = inhibition above about 32%
FBW7 act = human FBW7 E3 ligase activation, primary screen. Q969H0. AlphaScreen FBW7–phospho-cyclin E peptide binding, activator screen. normalized activity (activation), % at 26.1 µM. 650,000 compounds, 0.13% hits; in the data active = normalized activity above about 1.9%;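 also: purified mutant Fbw7 with reduced substrate affinity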
MITF inh = blocks human microphthalmia-associated transcription factor. inhibition, % at 2.6 µM. AlphaScreen MITF homodimerization, bead proximity signal. 650,000 compounds, 0.91% hits. O75030; in the data active = inhibition above about 50%
Of the large screens only hits and unclear results are named; the others gave an inactive call.

Cc1cccn2c(CNCCC3=CCCCC3)c(C(=O)N3CCOCC3)nc12	none
O=S(=O)(c1ccc(F)cc1)N1CCN(c2ccc3nncn3n2)CC1	none
O=C(CCCl)Nc1nc2c(s1)CCc1ccccc1-2	TEAD-YAP block 35
C=CCn1c(SCC(=O)OCC)nc2sc3c(c2c1=O)CCC(C(C)(C)C)C3 (stereo not given)	TEAD-YAP block 38
CCOC(=O)N/N=C\c1ccc(Cl)s1	none
Cc1cnc(Nc2ccncc2)cc1Nc1ccccc1C(N)=O	none
COc1ccccc1CNC(=O)c1ccc(NS(C)(=O)=O)cc1	none
CCC[n+]1cccc2ccc3cccnc3c21	TEAD-YAP block 54
COCCOC(=O)c1c(C)oc2cc(C)c(NS(=O)(=O)c3cccs3)cc12	none
Cn1cc(-c2cccc3cnc(Nc4ccc(-n5cnc(N6CCOCC6)n5)cc4)nc23)cn1	none
CCC1=Nc2cc(C(=O)NCCOC)ccc2Sc2ccccc21	TEAD-YAP block 57
CCn1cc(CCCC(=O)N2CCCC2)c2ccccc21	none
COc1ccc(N2CCN(C(CNC(=O)OCc3ccccc3)c3cccnc3)CC2)cc1 (stereo not given)	none
C#CCOc1ccc(/C=C2/SC(=S)N(CCC(=O)O)C2=O)cc1	TEAD-YAP block 58
COc1ccc(Cc2nnc(Nc3cccc(Cl)c3)[nH]c2=O)cc1	TEAD-YAP block 34
Cc1nc(SCc2ccc(CSc3n[nH]c(C)n3)cc2)n[nH]1	TEAD-YAP block 82.9
COc1cccc(/C=c2/sc3nc4ccccc4n3c2=O)c1	TEAD-YAP block 50
c1ccc(Nc2ccnc(N3CCc4ccccc4C3)n2)cc1	none
Cc1ccc(C(=O)Nc2ccc(C(=O)O)cc2)cc1	TEAD-YAP block 45
C=CCNC(=O)c1cc2c(n(-c3ccc(OC)cc3)c1=O)CC(C)(C)CC2=O	none
COC(=O)N/N=C/c1ccc(Br)s1	none
Oc1ccc(CCNc2nc(Nc3ccccn3)nc3c2ncn3-c2ccsc2)cc1	TEAD-YAP block 46
CCOc1ccc(Nc2nc(-c3sc(NC(=O)CC)nc3C)cs2)cc1	TEAD-YAP block 48
COc1cc(/C=C2/NC(=O)N(Cc3ccc(Br)cc3)C2=O)cc2c1OCO2	TEAD-YAP block 60
Cc1sc2nc(SCC(=O)NC3CCCC3)nc(N)c2c1C	none
CCN(CC)S(=O)(=O)c1ccc(C(=O)OCC(=O)NC(N)=O)cc1	none
COc1ccc(C(=O)Nn2c(SCc3cccc(F)c3)nc3ccccc3c2=O)cc1	TEAD-YAP block 77
CN(Cc1ccccc1)c1nccnc1-c1ccc(O)cc1	none
Nc1ccc(-c2nc3ncc(Cl)cc3[nH]2)cc1	TEAD-YAP block 35
Cc1cccc(C(=O)Nc2cc(C)nn2-c2nc(C)cc(=O)[nH]2)c1	none
O=Cc1ccccc1Nc1cc(NC(=O)Cc2ccc3c(c2)OCO3)ncc1Cl	TEAD-YAP block 57.2
OCC1CCCN1c1nc(NCc2nc3ccccc3[nH]2)c2ncn(-c3ccccc3)c2n1 (stereo not given)	TEAD-YAP block 48
CN1CCN(CC(=O)N2c3ccccc3Sc3ccccc32)CC1	none
COc1ccc(NS(=O)(=O)c2ccc(NC(=O)c3cccc([N+](=O)[O-])c3)cc2)cc1	TEAD-YAP block 33
Cc1nn(CC(=O)NCCc2ccc(Cl)cc2)c(C)c1[N+](=O)[O-]	none
CC(C)NC(=O)c1ccc(COCC(F)(F)F)cc1	none
CCCNc1ccnc2c(-c3ccc(O)cc3)cnn12	TEAD-YAP block 97
CC(C)(CNC(=O)CCc1nnc(C2CCCCC2)o1)N1CCOCC1	none
CC1(C)CC(=O)C2=C(C1)N(c1c(F)cccc1F)C(N)=C(C#N)C2c1ccc(C(F)(F)F)cc1 (stereo not given)	none
O=c1[nH]c(N2CCCCC2)nc2c1CCN(Cc1ccc(O)c(O)c1)C2	MITF inh 82
Cn1c(N)c(C(=O)COC(=O)CCC2CCCC2)c(=O)n(C)c1=O	none
CCOC(=O)C1CCN(C(=O)COC(=O)c2cc(O)c(O)c(O)c2)CC1	MITF inh 90
Cc1noc(C)c1-c1nc(Nc2ccccc2)c2ncn(C3CCCCC3)c2n1	TEAD-YAP block 75
Cc1sc2nc(-c3cccnc3)nc(NCCSCc3ccco3)c2c1C	TEAD-YAP block 67.9
Cc1ccc(S(=O)(=O)Nc2ccccc2C(=O)Nc2ccc([N+](=O)[O-])cc2)cc1	TEAD-YAP block 63
CCOc1ccccc1/C=N/Nc1ncnc2nc[nH]c12	none
O=C(Nc1ccc(F)cc1Cl)NC1(C(F)(F)F)Oc2ccccc2O1	none
COc1ccc(N(/C=C2\Sc3ccccc3C2=O)C(=O)c2cccc(Cl)c2)cc1	TEAD-YAP block 50.7
CC(=O)Nc1cc(-c2ccc(C)cc2)[nH]n1	FBW7 act 1.9
COc1ccc(N2C(=O)/C(=C\c3ccc([N+](=O)[O-])s3)C(=O)NC2=S)cc1	MITF inh 59
Cc1nc(NCCNC(=O)c2ccco2)c2c3c(sc2n1)CCCC3	none
CCS(=O)(=O)N1CCN(Cc2ccc(OC)c(OC)c2)CC1	none
O=C(CNC(=O)c1cccc(F)c1)N/N=C/c1ccccc1O	none
CCc1ccc(C(=O)COC(=O)CCC(=O)Nc2ccc([N+](=O)[O-])cc2)cc1	none
COCC1OC2OC3(CCCCC3)OC2C2OC3(CCCCC3)OC12 (stereo not given)	none
CC1CC(C(O)c2ccccn2)C(=O)C(C(O)c2ccccn2)C1 (stereo not given)	TEAD-YAP block 40.4
NC(=O)c1ccc(-c2nc(NCc3nc4ccccc4[nH]3)c3ncn(-c4ccsc4)c3n2)cc1	TEAD-YAP block 83
CCN1C(=O)CC(C(=O)Nc2ccc(Cl)cc2)SC1=Nc1ccc(OC)cc1 (stereo not given)	TEAD-YAP block 38
C=CCN1C(=O)/C(=C\c2cc(C)n(-c3ccccc3F)c2C)C(C(=O)OC)=C1C	TEAD-YAP block 36
CN(C)c1ccc(-c2ccc(OC3CCNCC3)cc2)cn1	TEAD-YAP block 57
Cc1ccc(Nc2cc(N3CCCCC3)c3nonc3c2[N+](=O)[O-])c(C)c1	none
CC(C)S(=O)(=O)/C(Cl)=C(\Cl)C(=O)Nc1ccccc1Cl	TEAD-YAP block 95
CCOc1ccc(-c2cc(C(=O)N/N=C(\C)c3cccs3)[nH]n2)cc1	TEAD-YAP block 60
Cc1ccc(S(=O)(=O)/N=C2/NC(=O)/C(=C/c3ccco3)S2)cc1	none
CC1Cc2cc(-c3cc(CC(=O)NCc4cccnc4)no3)ccc2O1 (stereo not given)	TEAD-YAP block 34.2
COc1cccc(C2=CC(c3cccc(OC)c3OC)n3nnnc3N2)c1 (stereo not given)	none
